# Measured values taken from PubChem BioAssay.
# The source made the active and inactive calls.
# Columns and labels:
# [1] = target: Albumin (Bos taurus) (UniProt P02769); test: compounds binding labelled BSA control protein – biochemical, small-molecule microarray, Alexa647 label, 635/667 nm fluorescence, artefact control for SMM control protein annotation, profiling panel (AID 1118); conditions: BSA-A647 binding, fluorescence 635 nm, higher = more signal;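 further: score merges 667 nm emission intensity and signal-to-noise per printed compound spot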
# Sequence of Albumin (Bos taurus) (P02769 whole entry, looked up): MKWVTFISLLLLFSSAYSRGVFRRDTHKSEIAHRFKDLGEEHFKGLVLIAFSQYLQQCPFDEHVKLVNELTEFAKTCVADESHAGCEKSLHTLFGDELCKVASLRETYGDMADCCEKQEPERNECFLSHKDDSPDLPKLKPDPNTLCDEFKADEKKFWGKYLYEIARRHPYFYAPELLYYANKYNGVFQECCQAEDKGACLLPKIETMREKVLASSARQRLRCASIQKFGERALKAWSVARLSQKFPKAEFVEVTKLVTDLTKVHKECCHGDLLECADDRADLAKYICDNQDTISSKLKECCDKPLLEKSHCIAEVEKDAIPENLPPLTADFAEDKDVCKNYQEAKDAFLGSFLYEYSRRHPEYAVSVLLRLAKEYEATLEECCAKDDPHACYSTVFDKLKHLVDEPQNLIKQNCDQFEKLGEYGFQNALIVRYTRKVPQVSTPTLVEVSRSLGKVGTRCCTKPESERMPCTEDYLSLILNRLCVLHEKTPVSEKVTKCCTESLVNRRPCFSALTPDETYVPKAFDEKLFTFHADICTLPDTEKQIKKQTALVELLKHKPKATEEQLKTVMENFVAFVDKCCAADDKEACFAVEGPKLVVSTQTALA
# [2] = probe aXIP binding to arrayed compounds – biochemical, NeuroSMM set, 635/667 nm fluorescence, primary screen (AID 1119); conditions: small-molecule microarray, higher = more signal, called active from +8 up or from −8 down;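 further: probe is the protein aXip251-270 applied at 1 µg/mL to compound-printed slides; binding of probe to printed compounds measured as 667 nm fluorescence plus signal to noise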
# [3] = probe aNOTCH3 binding on compound microarray – biochemical, small-molecule microarray, 635/667 nm fluorescence, primary screen (AID 1120); conditions: higher = more signal;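 further: probe is a biotin-tagged antibody raised against NOTCH3 rather than NOTCH3 protein; score merges spot fluorescence near 667 nm with spot signal to noise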
# [4] = probe aNOTCH2 binding on compound microarray – biochemical, small-molecule microarray, 635/667 nm fluorescence, primary screen (AID 1121); conditions: higher = more signal;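 further: score merges feature fluorescence read at 667 nm with its signal to noise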
# [5] = target: Carbonic anhydrase 2 (Homo sapiens) (UniProt P00918); test: compounds binding carbonic anhydrase 2 – biochemical, small-molecule microarray, Alexa647-labelled CAII, profiling panel (AID 1122); conditions: CAII-A647 binding fluorescence, higher = more signal
# [6] = COS7 lysate on small-molecule microarray, probe aHis, 635 nm (AID 1123); conditions: COS7 cell lysate, fluorescence, higher = more signal;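 further: z-score combines 667nm fluorescence intensity with signal-to-noise per printed compound spot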
# [7] = probe aLAP1 signal on lysate-treated microarray – cell lysate, small-molecule microarray, COS7 lysate, primary screen (AID 1124); conditions: probe aLAP1, fluorescence, higher = more signal;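 further: lysate comes from COS7 cells expressing LAP1 and is applied at 0.3 µg/mL; score merges spot fluorescence near 667 nm with signal-to-noise over triplicate slides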
# [8] = system: Sam68 (KHDRBS1); test: compounds binding KHDRBS1 protein – biochemical, small-molecule microarray, 635 nm fluorescence, primary screen (AID 1125); conditions: higher = more signal;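 further: score merges 667 nm channel intensity with signal to noise over triplicate slides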
# [9] = system: Chordin-like protein 2 (CHRDL2); test: compounds binding chordin-like 2 – biochemical, small-molecule microarray, 635 nm fluorescence, primary screen (AID 1126); conditions: fluorescence 635 nm, higher = more signal;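 further: printed compound slides probed with Chrdl2 protein at 4 µg/mL for 1 h at 4 C; score merges 667 nm emission intensity with signal to noise over three replicate slides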
# [10] = target: Concanavalin-A (Canavalia ensiformis) (UniProt P02866); test: compounds binding concanavalin A lectin – biochemical, small-molecule microarray, Alexa647 label, 635 nm, artefact control for SMM control protein annotation, primary screen (AID 1127); conditions: ConA-A647 binding fluorescence, higher = more signal;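 further: z combines 667 nm emission intensity with signal-to-noise across three replicate slides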
# Sequence of Concanavalin-A (Canavalia ensiformis) (P02866 whole entry, looked up): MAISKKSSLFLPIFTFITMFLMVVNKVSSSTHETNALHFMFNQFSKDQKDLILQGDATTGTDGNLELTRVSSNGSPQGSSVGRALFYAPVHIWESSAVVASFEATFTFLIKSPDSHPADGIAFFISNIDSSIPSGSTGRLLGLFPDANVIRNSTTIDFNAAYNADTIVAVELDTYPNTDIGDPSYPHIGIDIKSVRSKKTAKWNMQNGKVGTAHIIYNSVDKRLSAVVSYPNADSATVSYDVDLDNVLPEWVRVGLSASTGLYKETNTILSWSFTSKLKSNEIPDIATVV
SMILES,composite z-score [1],composite Z-score [2],composite z-score [3],composite z-score [4],composite z-score [5],composite z-score [6],composite z-score [7],composite z-score [8],composite z-score [9],composite z-score [10]
COc1ccc([Si](C)(C)[C@H]2[C@H](CC(=O)N3Cc4ccccc4C[C@H]3CO)O[C@@]3(C(=O)N(Cc4ccc(N5C(=O)c6cccc7cccc5c67)cc4)c4ccccc43)[C@@H]2C)cc1,0.502,0.858 (inactive),-0.0647,-0.207,0.376,0.822,0.295,1.3,1.13,1.08
NC(=O)[C@H]1[C@@H]2C(=O)O[C@@H](c3ccccc3)[C@@H](c3ccccc3)N2[C@@H](c2ccc(O)cc2)[C@]12C(=O)Nc1ccc(C#CC3=CCCCC3)cc12,0.396,0.224 (inactive),-0.0273,-0.156,0.293,2.13,0.249,0.662,-0.758,0.565
CN1C(=O)C2C(C1=O)C1C=C(CCCO)C2C(C2CC2)N1Cc1cc2c(cc1Br)OCO2 (stereo not given),0.984,1.32 (inactive),0.201,-0.0097,0.756,2.63,1.25,1.18,0.0995,0.738
COCCOC(=O)N1C(=O)[C@@]2(c3cc(C#CCCO)ccc31)[C@H](c1ccccc1OCCO)N1[C@H](c3ccccc3)[C@H](c3ccccc3)OC(=O)[C@H]1[C@@H]2C(=O)N1CCCCCCC1,0.86,0.358 (inactive),1.39,0.333,0.761,3.2,0.796,1.29,1.05,1.11
O=C1[C@@H]2[C@@H](CC(COc3ccccc3)=C3[C@@H](CCc4ccccc4)OB(O)C[C@@H]32)C(=O)N1Cc1ccccc1,-0.0421,0.196 (inactive),0.0242,-0.13,0.413,0.782,0.111,-0.258,0.139,0.0019
COCCOC(=O)N1C(=O)[C@@]2(c3ccccc31)[C@H](c1ccccc1OCCO)N1[C@H](c3ccccc3)[C@H](c3ccccc3)OC(=O)[C@H]1[C@@H]2C(N)=O,0.856,1.26 (inactive),-0.0324,-0.181,0.565,2.36,1.01,1.3,0.651,1.18
C=C(COC)C(=O)CC[C@H](OC(=O)c1cccnc1)c1ccc(CO)o1,0.0617,-0.496 (inactive),0.0225,-0.0569,0.317,-0.22,-0.237,0.558,0.686,0.695
C=C[C@@H](OC)[C@H](OC(=O)Nc1ccc(OC)cc1)c1ccc(OC)c(O)c1,-0.787,0.43 (inactive),-0.246,-0.203,0.415,1.36,0.0218,-0.853,-0.96,-0.613
O=C1N(CCS(=O)(=O)c2ccccc2)Cc2ccccc2[C@@H]2OC(c3ccc(OCCCO)cc3)=N[C@]12CCS(=O)(=O)c1ccccc1,0.0789,0.02 (inactive),0.128,0.123,0.628,2.98,0.638,1.31,1.15,1.11
CC(C)C(CO)N1C(=O)[C@@H]2[C@H]3C(=O)OCC=C[C@H]3OC23C=CCN(C(C)(C)C)C(=O)[C@@H]13 (stereo not given in full),-0.0498,-0.343 (inactive),-0.252,-0.168,0.409,-0.843,-0.495,-1.41,-0.109,0.0282
C=C(COC)/C(=C/C[C@@H](OC(=O)c1ccncc1)c1ccccc1OCCO)c1cc(C(=O)OC)ccc1OC,0.247,-0.476 (inactive),-0.171,-0.132,0.803,0.107,0.748,-0.227,-1.12,-0.71
Cc1ccc(S[C@]2(C(=O)NC(C)C)CC(=O)N(Cc3ccccc3Cl)[C@@H]2c2ccc(CO)cc2)cc1,0.29,0.0728 (inactive),-0.294,-0.146,0.717,0.634,0.542,-1.21,-1.85,-0.744
CO[C@H]1O[C@H](CO)[C@@H](OC(=O)c2ccc(Br)cc2)[C@@H]2OC(=O)[C@H](Cc3ccccc3)C/C=C/C[C@@H](Cc3ccccc3)C(=O)O[C@@H]12,0.776,0.726 (inactive),0.0971,-0.15,0.704,0.186,1.07,-0.148,0.136,0.599
O=C1[C@@]23C=C(Br)[C@H](C[C@@H]2COC3)[C@@]12CO2,-0.512,0.395 (inactive),0.147,-0.153,-0.0903,0.301,-0.0796,0.206,0.532,0.459
C=C(C(=O)CC[C@H](OC(=O)c1ccccc1-c1ccccc1C(=O)O)c1ccccc1OCCO)C(C)C,0.0198,0.292 (inactive),-0.0035,-0.176,0.52,0.559,-0.0566,0.974,0.0958,-0.138
C[C@]1(C(=O)NCCN2CCOCC2)c2ccccc2C(=O)N(Cc2cc(F)cc(C(F)(F)F)c2)[C@H]1c1ccc(CO)cc1,0.0744,0.0652 (inactive),-0.159,-0.0928,0.773,2.18,0.535,0.692,-0.841,0.828
CCC(CC)C(O)C1C=CC2C(=O)N(c3ccccc3)C(=O)C2N1Nc1ccc([N+](=O)[O-])cc1 (stereo not given),1.01,1.13 (inactive),0.443,0.125,0.573,1.72,1.35,1.3,-0.0998,1.05

SMILES,composite z-score [1],composite Z-score [2],composite z-score [3],composite z-score [4],composite z-score [5],composite z-score [6],composite z-score [7],composite z-score [8],composite z-score [9],composite z-score [10]
CC(C)C(=C=CC[C@@H](O)c1cccc(OCCO)c1)C[C@@H](O)c1ccccn1,0.0608,-0.259 (inactive),-0.0362,-0.123,0.26,-0.293,0.726,-0.228,-0.377,-0.155
NC(=O)[C@@H]1[C@H]2C(=O)O[C@H](c3ccccc3)[C@H](c3ccccc3)N2[C@H](c2ccc(OCCO)cc2)[C@@]12C(=O)Nc1ccc(C#CCCO)cc12,0.629,0.238 (inactive),-0.12,-0.0681,0.407,0.661,0.959,0.837,-0.178,0.557
Cc1ccc(N2C(=O)c3ccccc3[C@](C)(C(=O)NCc3ccccc3)[C@@H]2c2ccc(CO)cc2)nc1,-0.377,-0.446 (inactive),0.0311,0.0611,0.764,0.688,0.656,-0.316,0.408,0.0943
CC(C)OC(=O)CC(=O)CC(O)c1ccc([N+](=O)[O-])cc1 (stereo not given),0.169,-0.314 (inactive),-0.0413,0.0215,0.152,0.666,0.447,0.543,-1.23,-0.122
COCCOC(=O)N1C(=O)[C@@]2(c3cc(C#CCC(C(=O)OC)C(=O)OC)ccc31)[C@H](C(=O)NC[C@H](O)c1ccccc1)[C@H]1C(=O)O[C@H](c3ccccc3)[C@H](c3ccccc3)N1[C@@H]2c1ccc(OCCO)cc1,0.45,1.02 (inactive),0.0899,-0.099,0.521,1.66,0.257,1.3,1.13,1.14
COc1cc2c(cc1O)C(c1ccc(CN3CCCC3)cc1)N(C)CC2 (stereo not given),0.462,0.142 (inactive),-0.173,-0.127,0.359,-0.138,2.24,-0.645,-1.26,0.113
O=C(CS)NCCCCCCNC(=O)[C@@H]1C[C@@H]2C(=O)NCC(=O)N2[C@@H]1c1ccc(O)cc1,0.166,0.549 (inactive),-0.397,-0.183,0.68,2.94,-0.136,-0.477,-0.134,-0.434
[N-]=[N+]=NCc1ccccc1[C@H]1OC(c2ccc(OCCCO)cc2)=N[C@@]1(CCS(=O)(=O)c1ccccc1)C(=O)NCc1ccccc1,0.852,0.421 (inactive),0.281,0.0323,0.435,1.6,0.0714,1.24,0.187,1.13
COc1cc2c(cc1O)C(c1cccs1)N(Cc1sc3ccccc3c1Cl)CC2 (stereo not given),0.931,-0.818 (inactive),0.173,0.0294,0.587,2.04,1.17,1.3,0.613,1.07
[N-]=[N+]=Nc1ccccc1C[C@]1(C(=O)NCc2ccccc2)COC(c2ccc(OCCCO)cc2)=N1,0.784,-0.135 (inactive),0.0945,-0.0859,0.383,2.52,0.171,1.3,-0.362,0.995
C=CCNC(=O)[C@@H]1[C@H]2C(=O)O[C@H](c3ccccc3)[C@H](c3ccccc3)N2[C@H](c2ccc(OCCO)cc2)[C@@]12C(=O)N(C(=O)OCCOC)c1ccc(C#CCCO)cc12,0.474,0.365 (inactive),0.0422,-0.0677,0.576,1.23,0.659,1.27,0.528,1.11
CCOC(=O)C[C@H]1[C@H](OC(=O)c2ccc(-c3ccccc3)cc2)[C@@H](NC(=O)CC(C)C)c2cc(OCCCO)ccc2N1C(=O)c1ccccc1,0.506,-0.221 (inactive),-0.0057,-0.124,0.108,0.806,-0.2,1.03,0.0549,0.27
COCCOC(=O)N1C(=O)[C@@]2(c3cc(C#CCCO)ccc31)[C@H](C(=O)N1CCCCCCC1)[C@H]1C(=O)O[C@H](c3ccccc3)[C@H](c3ccccc3)N1[C@@H]2c1ccccc1OCCO,0.951,3.51 (inactive),1.46,0.662,0.599,2.89,0.359,1.32,1.14,1.09
O=c1cccc(-c2ccco2)o1,0.167,0.207 (inactive),0.0522,-0.127,0.25,0.193,0.462,0.969,1.05,0.495
Cc1c(NC(=O)/C(C#N)=C/c2ccccc2Cl)c(=O)n(-c2ccccc2)n1C,0.942,-0.683 (inactive),-0.0048,-0.011,0.704,1.08,0.237,0.247,0.107,0.996
C=CCC(OC(C)=O)[C@@H]1[C@@H](N(Cc2cccc3ccccc23)C(=O)c2cccc3ccccc23)c2cc(OCCCO)ccc2N1C(=O)c1ccc2ccccc2c1 (stereo not given in full),0.0949,0.128 (inactive),0.0676,-0.0883,0.206,-0.203,-0.225,-0.047,0.0526,-0.0264
CO[C@H]1O[C@H](CO)[C@@H](OC(=O)CCc2ccccc2)[C@H](OC(=O)c2cc3ccccc3[nH]2)[C@H]1OC(=O)c1cc2ccccc2[nH]1,0.777,-0.134 (inactive),-0.0284,-0.223,0.68,0.78,-0.206,1.22,0.453,1.09
